TGFb inhibitor – TGF-b pathway inhibition; HepG2 CAGA-GFP TGF-b/SMAD3 reporter, GFP fluorescence, 18 h; TGF-beta stimulated, 500 pg/mL final; Potency, µM (top dose mostly 46.1 µM), without a hit: top-dose activity, negative = inhibition, most hits filed as inhibitors; 410,000 tested, 1.2% active; AID 588855; further: on the % scale 0 is the no-effect control and ±100 the full control effect; nearly all actives have a fitted effect of over 65% in size
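TGF-beta reporter screen: HEPG2 CAGA-GFP, 1% FBS, 500 pg/mL TGF-beta final, 18 h; per-cell GFP summed per well; curves fitted and categorized by class.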
ATXN viability – cell viability loss in ATXN counter-screen. Potency, µM (titrated, usually from 56.7 µM), most hits filed as cytotoxic. S2 cells (HEK-293 line with an ATXN2-luciferase reporter) viability, CellTiter-Fluor protease fluorescence, 24 h. 400,000 tested, 0.49% active; further: nearly all actives have a fitted effect of over 40% in size
ATXN2 expr inh – reduces ATXN2 reporter expression in HEK-293 cells | Potency, µM (doses to about 57 µM), without a hit: at the top dose activity change, negative = inhibition, most hits filed as inhibitors | 360,000 tested, 0.72% active | HEK-293 ATXN2-luciferase reporter, luminescence, 24 h | AID 1745845; further: on the % scale 0 is the no-effect control and ±100 the full control effect; nearly all actives have a fitted effect of over 55% in size
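qHTS (up to 57 uM final) was run with 24 h compound exposure of reporter cells at 37 °C. Each well was multiplexed: SteadyGlo luminescence measured ATXN2-luciferase expression after a fluorogenic Gly-Phe-AFC viability readout (25 uM final).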
HT1080-NT tox – kills 2HG-producing HT-1080-NT fibrosarcoma cells. HT-1080-NT fibrosarcoma viability, CellTiter-Glo ATP luminescence, 48 h. Potency, µM (series often up to 46.1 µM), without a hit: at the top dose activity, negative = less viability, usual class: cytotoxic. 360,000 tested, 1.6% active. AID 686970;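 further: NT is the 2HG producing partner of a matched IDH1 knockdown line; 0% = DMSO-treated cells and -100% = media-only wells without cells; nearly all actives have a fitted effect of over 55% in size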
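Viability by CellTiter-Glo luminescence after 48 h compound exposure at 37C of HT-1080-NT cells (750/well, RPMI, 5% FBS). % activity scaled between DMSO wells and medium-only wells, then curve-fitted and categorized by curve class.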
HepG2 tox – HepG2 cytotoxicity, counter-screen for TGF-b inhibitors; HepG2 CAGA-GFP viability, ATP luminescence, 18 h; Potency, µM (top dose mostly 46.1 µM), inactives show at the top dose activity change, negative = cytotoxicity, actives largely listed as cytotoxic; 410,000 tested, 0.76% active
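HepG2 CAGA-GFP cells (1000/well, DMEM with 1% FBS) received compound, then TGF-beta at 500 pg/mL final, and were incubated 18 hours at 37 degrees C. Viability was read by CellTiter-Glo luminescence. Media-only wells were set as complete cell-killing and DMSO as no toxicity.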
HT1080 IDH1KD tx – kills HT-1080 cells with IDH1 knockdown. HT-1080 IDH1 knockdown viability, ATP luminescence, 48 h. Potency, µM (series often up to 46.1 µM), for the others: at the highest dose activity, negative = toxicity, actives largely listed as cytotoxic. 360,000 tested, 2% active;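 further: 0% = DMSO wells and -100% = cell-free medium wells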
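IDH1KD HT-1080 cells, 750/well, RPMI + 5% FBS; compound pinned after 2 h settling; 48 h, 37 °C; CellTiter-Glo luminescence; % activity normalised to DMSO and no-cell wells; curves fitted, classed by r2 and efficacy.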
* hit, by the source's call; i = inactive; ? = inconclusive; nt = no result given. Most compounds without a hit are left out; they make up all but 3.8% or so of the library. The call rests on the fitted dose curve; in most records, active means well fitted curve in the direction sought with a large enough effect; inconclusive means small, poorly fitted or top-dose-only effect, or another doubt; inactive means no such curve, though single readings can be large; an effect the other way counts as inactive or inconclusive. Potency means the concentration at half of the fitted maximal effect.

SMILES	TGFb inhibitor	ATXN viability	ATXN2 expr inh	HT1080-NT tox	HepG2 tox	HT1080 IDH1KD tx
CC1(c2nnc(-c3cccc(Cl)c3)o2)CC(c2ccc(Cl)cc2)=NO1 (configuration not stated)	16µM*	i	2%	8%	-10%	7%
COc1cc2c(cc1OC)C(C)N(C(=O)Nc1ccc(F)cc1)CC2 (configuration not stated)	5%	?	nt	?	0%	?
CC(C)(C)c1ccc(-c2noc(CCC(=O)Nc3cccc(Cl)c3)n2)cc1	-8%	i	?	nt	-16%	nt
COc1ccccc1/C=C/C1(C(=O)NC2CCCC2)CC(=O)N1c1ccccc1 (configuration not stated)	?	?	nt	16µM*	8%	?
C[C@@H]1CC=C[C@H]2[C@H]1C(=O)N(Cc1ccccc1)[C@H]2c1ccoc1	?	i	-8%	-3%	-24%	-9%
CCOc1ccc(CCN2C(=O)C(=O)N([C@@H](CC(C)C)CN3CCC[C@@H]3CN3C(=O)C(=O)NC[C@@H]3Cc3ccccc3)C[C@@H]2CC(C)C)cc1	10µM*	nt	?	?	-37%	?
CC(C)Oc1ccc(F)cc1-c1cc(C(=O)Nc2ccc(C(C)(C)C)cc2)[nH]n1	?	?	-20%	23µM*	-79%	18µM*
CCC1(O)CC2CN(CCc3c([nH]c4ccccc34)C(C(=O)OC)(c3cc4c(cc3OC)N(C=O)C3C(O)(C(=O)OC)C(OC(C)=O)C5(CC)C=CCN6CCC43C65)C2)C1 (configuration not stated)	?	?	-4%	0.0058µM*	-4%	?
Cc1cc(C(=O)NOCCO)c(Nc2ccc(I)cc2F)n(C)c1=O	nt	nt	-5%	nt	nt	nt
COc1ccc(-c2oc(NC(=O)CCl)c(C#N)c2-c2ccc(OC)cc2)cc1	-18%	nt	18µM*	?	13µM*	?
CN(C)c1ccc(CNC(=O)CCn2cccn2)cc1	-25%	i	16%	nt	-3%	nt
COc1ccc(-c2noc(-c3ccc(N4CCN(C)CC4)c([N+](=O)[O-])c3)n2)cc1OC	?	?	0%	nt	11µM*	nt
CCCCCCN1C[C@@H](O)[C@H](n2cc(C3CC3)nn2)C[C@@H]1c1ccc(Cl)cc1	?	?	?	-27%	16µM*	?
O=S1(=O)CCOC[C@H](CC2CCCCC2)N1Cc1cccc(Cl)c1	16µM*	i	-27%	-27%	-5%	0%
O=C(C1CCC1)N1CCc2cc(S(=O)(=O)NCCc3ccccc3)ccc21	-20%	i	-1%	nt	-4%	nt
COc1ccc(CCC(=O)NO)cc1	27%	nt	nt	nt	4%	nt
COc1cc(C(=O)Nc2ccc3nc4n(c(=O)c3c2)CCCCC4)cc(OC)c1OC	-2%	?	6%	?	-13%	18µM*
O=C(COC(=O)c1ccccc1C(F)(F)F)NC(=O)NCc1ccco1	-11%	?	8%	3%	0%	19%
Cc1ccc(-c2nc3c(c(=O)c4ccccc4n3C)c(=O)n2Cc2ccco2)cc1	13%	i	-8%	-17%	31%	3%
O=C(C1CCN(S(=O)(=O)c2cccc3nonc23)CC1)N1CCN(c2ccccc2)CC1	-15%	i	-18%	nt	-9%	nt
S=C1NCN(Cc2cccnc2)CN1	-4%	i	-22%	-1%	9%	6%
Cc1ccc(Cl)cc1-n1ncc2c(N3CCN(Cc4ccccc4)CC3)ncnc21	22%	18µM*	16µM*	nt	1%	nt
O=C(Nc1ccc(OC(F)(F)F)cc1)c1sccc1NCc1ccnc2ccccc12	nt	nt	78%	nt	nt	nt
CCc1nc2c(OCC3CCCCC3)cccn2c1N(C)C(=O)c1ccc(C)cc1	?	28µM*	-6%	?	-41%	?

Compound activity as filed in PubChem.
